# Test results taken from PMC4336329 (PLoS ONE, 2015).
# About 14,000 (4.5%) of roughly 310,000 compounds showed an effect of 50% or more. Effects have a minus sign here. The entries come from a sample that favours strong results as a whole.
# Target: human ether-à-go-go-related gene (hERG) potassium channel (human, UniProt Q12809)
# Assay: primary screen, population patch clamp on CHO cells stably expressing hERG; higher = less effect of the substance
# 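Also: peak tail current of the secondary pulse compared with the same well before compound.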
# Chain of human ether-à-go-go-related gene (hERG) potassium channel (Q12809 whole entry, looked up): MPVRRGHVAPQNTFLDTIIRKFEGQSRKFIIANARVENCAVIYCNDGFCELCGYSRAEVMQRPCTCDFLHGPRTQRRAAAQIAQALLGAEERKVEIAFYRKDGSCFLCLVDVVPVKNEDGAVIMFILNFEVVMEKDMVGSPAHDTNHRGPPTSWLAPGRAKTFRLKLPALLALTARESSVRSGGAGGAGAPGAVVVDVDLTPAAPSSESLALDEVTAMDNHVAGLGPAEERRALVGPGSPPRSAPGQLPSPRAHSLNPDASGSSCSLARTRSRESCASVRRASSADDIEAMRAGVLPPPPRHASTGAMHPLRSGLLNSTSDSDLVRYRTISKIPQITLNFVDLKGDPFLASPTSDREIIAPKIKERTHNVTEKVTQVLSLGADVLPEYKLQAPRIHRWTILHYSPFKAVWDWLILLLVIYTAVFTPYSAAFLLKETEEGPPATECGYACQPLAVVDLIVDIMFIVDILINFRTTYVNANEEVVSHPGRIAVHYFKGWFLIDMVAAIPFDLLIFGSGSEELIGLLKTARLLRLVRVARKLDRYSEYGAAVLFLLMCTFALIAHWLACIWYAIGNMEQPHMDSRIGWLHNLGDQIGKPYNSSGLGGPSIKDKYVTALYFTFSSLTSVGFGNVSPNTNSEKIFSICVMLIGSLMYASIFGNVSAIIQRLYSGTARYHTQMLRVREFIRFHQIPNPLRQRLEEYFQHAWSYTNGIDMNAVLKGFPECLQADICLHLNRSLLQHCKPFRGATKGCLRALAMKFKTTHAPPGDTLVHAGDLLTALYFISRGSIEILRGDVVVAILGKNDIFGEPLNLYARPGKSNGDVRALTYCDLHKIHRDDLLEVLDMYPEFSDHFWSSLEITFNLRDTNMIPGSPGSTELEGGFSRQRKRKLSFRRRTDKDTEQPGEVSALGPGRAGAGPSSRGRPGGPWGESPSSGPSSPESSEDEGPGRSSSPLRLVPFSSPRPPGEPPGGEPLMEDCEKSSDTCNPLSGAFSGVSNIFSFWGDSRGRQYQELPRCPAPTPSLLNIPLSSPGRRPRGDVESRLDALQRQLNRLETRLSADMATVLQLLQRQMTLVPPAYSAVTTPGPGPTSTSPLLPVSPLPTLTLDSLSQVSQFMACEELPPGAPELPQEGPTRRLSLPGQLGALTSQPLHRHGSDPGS
row,Compound,"hERG current change (%, negative = inhibition) at 10uM [%]"
1,COc1ccccc1/C=C1\SC(=O)N(CC(=O)NCCCn2ccnc2)C1=O,-3.76
2,CCN(CC)C(=O)c1cc2cc([N+](=O)[O-])ccc2s1,-55.5
3,CCC1(C(=O)OC)NC(c2ccco2)C2C(=O)N(c3ccc(F)cc3)C(=O)C21 (stereo not drawn),6.75
4,Cc1nn(-c2cccc(Cl)c2)c2nc(-c3ccco3)cc(C(=O)O)c12,19
5,Cc1ccc(Cn2ccc(NC(=O)c3cc(-c4ccc(Cl)cc4)on3)n2)cc1,17.3
6,O=C(CSc1ccccc1)N1CCCC(N2CCN(c3cccc(Cl)c3)CC2)C1 (stereo not drawn),-54.1
7,Cc1ccc(S(=O)(=O)NCCCNS(=O)(=O)c2ccc(C)cc2)cc1,-17.9
8,CCOc1ccc(NC(=S)N2CCN(S(=O)(=O)c3ccccc3)CC2)cc1,-31.6
9,CN1CCc2c(sc(NC(=O)Cc3ccccc3)c2C#N)C1.Cl,-7.24
10,CCCNC(=O)COC(=O)c1cccnc1Nc1ccccc1F,-9.21
11,O=C(CCCn1c(=O)[nH]c2ccsc2c1=O)NCc1cccs1,4.11
12,Cc1ccc2nc(N(CCN(C)C)C(=O)c3cc(Cl)sc3Cl)sc2c1.Cl,7.55
13,Clc1ccc(-c2cn3nc4c(nc3n2)CCCC4)cc1,-15.3
14,Br.CCCCCCN1Cc2ccccc2C1,-39.3
15,CC(C)C(NC(=O)C1CCCCC1)C(=O)N1CCN(c2ccc(F)cc2)CC1 (stereo not drawn),-55.7
16,CCC(C)C(NC(=O)C1CCC(C)CC1)C(=O)NCCc1ccc(S(N)(=O)=O)cc1 (stereo not drawn),4.32
17,CCCOP(=O)(OCCC)c1nc(-c2ccccc2)oc1NCc1ccccc1,6.49
18,O=C(CCCC(=O)OCC(F)(F)C(F)F)Nc1ccccc1F,14.8
19,Cc1cc(C)c2c(CN3CCN(Cc4ccc5c(c4)OCO5)CC3)cc(=O)oc2c1,-75.4
20,Cc1ccccc1NC(=O)Cn1nc(C(F)(F)F)cc1C1CC1,8.48
21,CCc1ccc(CN2CCC(C(=O)Nc3ccc(Oc4ccccc4)nc3)CC2)o1,-58.9
22,OC1(CNCc2cn[nH]c2-c2cc3ccccc3o2)CCCCC1,-28.7

row,Compound,"hERG current change (%, negative = inhibition) at 10uM [%]"
1,Cc1ccc(NC(=O)CNCc2ccccn2)cc1S(=O)(=O)N(C)C,20.9
2,O=C(Nc1ccccc1N1CCN(C(=O)c2ccc(Cl)cc2)CC1)c1ccc(Br)cc1,-41.5
3,COc1ccc(OC)c(NC(=O)CSc2nnc(-c3ccco3)o2)c1,-15.7
4,COc1ccc(CCNc2cc(-c3ccccc3)nc3ncnn23)cc1,-2.18
5,CC1(C)N([O-])C(c2cccs2)=C[N+]1=O,-7.12
6,O=C(COC(=O)/C=C/c1ccc(S(=O)(=O)N2CCOCC2)cc1)NCc1ccc(Cl)cc1,1.35
7,CC(NCc1ccc(OCC(N)=O)cc1)C12CC3CC(CC(C3)C1)C2.Cl (stereo not drawn),-11.2
8,COc1ccc(C(=O)Nc2cccc3ccccc23)cc1,1.02
9,COc1cc2c(cc1NC(=O)c1cccnc1)CCCC2,14.2
10,CN(CCc1ccccn1)Cc1ccc(Cl)cc1Cl,-64.3
11,COc1ccc(C(C)NCCC(c2ccc(OC(C)C)cc2)c2ccccc2OC)cc1 (stereo not drawn),-64.2
12,O=C(Nc1cc(S(=O)(=O)N2CCOCC2)ccc1N1CCCC1)C1CC1,-0.0868
13,CC(C)(C)NC(=O)CN(c1cccc([N+](=O)[O-])c1)S(=O)(=O)c1ccccc1,-11.5
14,COc1ccc(C(CNC(=O)c2ccc(Cl)c(S(=O)(=O)N3CCCC3)c2)N2CCCC2)cc1 (stereo not drawn),-57.6
15,Cc1cc(O)c2c(CN3CCN(Cc4ccccc4)CC3)cc(=O)oc2c1,-13.1
16,CCOC(=O)N1CCN(C(=O)c2cccn3c(=O)c4sccc4nc23)CC1,-35.9
17,Cc1cccc(Nc2nc(NCc3ccco3)c3ccccc3n2)c1.Cl,-12.2
18,CCCNC(=O)c1cccc(COCC(F)(F)F)c1,-2.57
19,CC1CCCN(S(=O)(=O)c2cc3c4c(c2)CCN4C(=O)CC3)C1 (stereo not drawn),-6.07
20,CC(NC(=O)Cn1cc2c(n1)CCCCC2)c1ccccc1 (stereo not drawn),1.69
21,CC1=NN(C(N)=S)C(=O)C1N=Nc1ccccc1C(=O)O (stereo not drawn),22.1
22,CN(C)CCNC(=O)c1c(NC(=O)c2ccccc2)sc2c1CCCC2,-25.9

row,Compound,"hERG current change (%, negative = inhibition) at 10uM [%]"
1,Cc1c(Cl)c([N+](=O)[O-])nn1CCCC(=O)Nc1cccc(O)c1,-10.8
2,O=C(CCc1nnc2ccc(NCc3ccc(F)cc3)nn12)N1CCC2(CC1)OCCO2,-0.229
3,COc1ccc(CCNC(=O)c2ccc(Cl)c(S(=O)(=O)N3CCCCCC3)c2)cc1,-34.2
4,CCCCCCn1c(CN2CCN(CCO)CC2)nc2c1c(=O)n(C)c(=O)n2C,-38.3
5,CCOC(=O)Cc1csc(NC(=O)CC)n1,3.71
6,O=C(C1CCCCC1)N1CCc2[nH]c3ccc(F)cc3c2C1,-3.94
7,CCc1nn2c(=O)cc(COC(=O)c3cc(Cl)c(OC)c(OC)c3)nc2s1,-69.5
8,CN(CCC(=O)Nc1cc(S(=O)(=O)N(C)C)ccc1Cl)CC(=O)Nc1ccc(F)cc1,-50.1
9,O=C(O)c1c(NC(=O)c2cccc3ccccc23)sc2c1CCC2,5.11
10,COc1ccc(-c2cc(NCCc3ccncc3)n3ncnc3n2)cc1,-55.8
11,CCOC(=O)c1c(O)c2ccccc2n(C)c1=O,27.7
12,CCC(CC)C(=O)N1CCN(c2ccccc2)CC1,-2.08
13,Cl.c1ccc2c(N3CCOCC3)nc(N3CCOCC3)nc2c1,-19.4
14,CCOC(=O)c1[nH]ncc1CN1CCCC(C(=O)c2cccc(OC(C)C)c2)C1 (stereo not drawn),-42.1
15,Cc1ccc(C(=O)NCCN2C3=NC[C@H](Cc4ccc(O)cc4)N3C[C@H]2Cc2ccc(O)cc2)cc1Br,-51.7
16,CN1CCN(CCCN(Cc2cccs2)C(=S)Nc2ccc(Cl)cc2)CC1,-71.8
17,O=C(NC(=S)Nc1ccccc1N1CCOCC1)c1ccco1,9.73
18,COc1cccc(CN2CCCC(C(=O)N3CCCCC3)C2)c1.O=C(O)C(=O)O (stereo not drawn),5.13
19,OCCC1CN(Cc2ccc(F)cc2Cl)CCN1CCc1ccccc1 (stereo not drawn),-67.4
20,O=C(CCCCn1c(=S)[nH]c2ccsc2c1=O)NCc1ccco1,16.6
21,Cc1cccc(OCC(=O)N2CCN(c3nnc(-c4ccccc4)c4ccccc34)CC2)c1,-69.7
22,CC1CCN(S(=O)(=O)c2c[nH]c(=O)[nH]c2=O)CC1,6.09

row,Compound,"hERG current change (%, negative = inhibition) at 10uM [%]"
1,Cc1cc(C)c2nc(N3CCCC(C(=O)N4CCC(C(N)=O)CC4)C3)sc2c1 (stereo not drawn),-19.3
2,CCCCS(=O)(=O)N1CCC(C(=O)Oc2ccccc2OC)CC1,-9.14
3,O=C(COC(=O)c1ccc(O)cc1O)Nc1cc(-c2ccccc2)nn1-c1ccccc1,-9.42
4,Cn1c(CCNC(=O)c2ccco2)nc2cc([N+](=O)[O-])ccc21,-26
5,OCCCNc1ncnc2sc3c(c12)CCN(Cc1ccccc1)C3,-37.9
6,CCOC(=O)C1CCN(c2ccc([N+](=O)[O-])cc2)CC1,-68.9
7,CC(C)C(NC(=O)CN(c1cccc(F)c1)S(C)(=O)=O)C(C)C,1.21
8,Cc1cc(C)cc(NC(=O)C(NCCN2CCOCC2)c2ccccc2)c1.O=C(O)C(=O)O (stereo not drawn),-7.91
9,O=C(CSCc1c(F)cccc1Cl)Nc1ccccc1C(=O)N1CCOCC1,5.4
10,c1ccc(SCc2cn3cccnc3n2)nc1,15.1
11,COc1ccc(C2C(C(=O)N3CCC4(CC3)OCCO4)CC(=O)N2c2ccc(OC)cc2)cc1 (stereo not drawn),-6.88
12,COCC(C)OC(=O)c1c(N)n(CCCN2CCOCC2)c2nc3ccccc3nc12 (stereo not drawn),-9.69
13,Cc1nc2c(-c3ccc(F)cc3)c(C)nn2c(C)c1CCC(=O)Nc1ccccc1,0.666
14,O=C(CCCn1c(=O)[nH]c2cc(Cl)ccc2c1=O)NCCN1CCN(c2ccccc2)CC1,-48.4
15,Nc1nc2ccc([N+](=O)[O-])cc2[nH]1,20.6
16,COc1ccccc1OCC(O)CO (stereo not drawn),12.4
17,O=C(O)c1ccc(Oc2ccccc2)o1,23.2
18,CCN(CC(=O)Nc1c(F)cccc1F)C(=O)C1CCN(c2ncnc3sc(C)c(C)c23)CC1,-57.8
19,N#Cc1nc(COc2ccccc2)oc1N1CCOCC1,-19.6
20,Cc1cc2cc(CNC(=O)c3cccc([N+](=O)[O-])c3)ccc2[nH]1,-25.3
21,CC(OC(=O)CCN1C(=O)c2cccc([N+](=O)[O-])c2C1=O)C(=O)Nc1cc(Cl)cc(Cl)c1 (stereo not drawn),-68.6
